Whole data set: some 2,900 compounds, median “NF-kB SEAP reporter activity, fold change vs agonist alone” near 0.99, cut for the highest 2% near 2.6. The entries come from a sample that favours the highest values as a whole.

In test [1] the test system is RAW-Dual. Briefly: NF-kB SEAP reporter activity, fold change vs agonist alone; cytotoxicity flag (confluency mask): cytotoxic (confluency <70% of control); higher = enhanced NF-kB activity. The procedure, abridged:
(§1)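 RAW-Dual macrophages were seeded in DMEM at 50,000 cells/well in 384-well plates, given 50 nL of library stock by pin tool, and given a PRR agonist 1 h later. Plates were held at 37 °C, 5% CO2 for 20 hours, after which supernatant was read for IRF by QuantiLuc luminescence and for NF-κB by QuantiBlue absorbance at 620 nm. Reporter activity is expressed as fold change over wells that received agonist alone. A well was called cytotoxic when IncuCyte confluency fell below 70% of agonist controls in both mask sets.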

Test [2] concerns RAW-Dual. As to the kind of experiment: NF-kB SEAP reporter activity, fold change vs agonist alone; higher = enhanced NF-kB activity. Put shortly:
as §1

Test [3] deals with RAW-Dual. As to the kind of experiment: NF-kB SEAP reporter activity, fold change vs agonist alone; cytotoxicity flag (confluency mask): not cytotoxic; higher = enhanced NF-kB activity. The procedure, abridged: as §1
[4] abbreviates: agonist: ODN 1826 (TLR9) 0.5 ug/mL.
[5] abbreviates: agonist: Pam2CSK4 (TLR2/6) 0.1 ug/mL.
[6] abbreviates: agonist: Pam3CSK4 (TLR2/1) 0.1 ug/mL.
The mark [7] stands for this setting: library stock concentration (final ~1000-fold dilution): 10 mM, cytotoxicity flag (confluency mask): cytotoxic (confluency <70% of control), agonist: Imiquimod (TLR7) […].
Where [8] appears, read: library stock concentration (final ~1000-fold dilution): 10 mM, cytotoxicity flag (confluency mask): cytotoxic (confluency <70% of control), agonist: MPLA (TLR4) […].
The mark [9] stands for this setting: library stock concentration (final ~1000-fold dilution): 10 mM, cytotoxicity flag (confluency mask): not cytotoxic, agonist: Imiquimod (TLR7) […].
Where [10] appears, read: library stock concentration (final ~1000-fold dilution): 10 mM, cytotoxicity flag (confluency mask): not cytotoxic, agonist: MPLA (TLR4) […].
[11] abbreviates: library stock concentration (final ~1000-fold dilution): 1 mM, cytotoxicity flag (confluency mask): not cytotoxic, agonist: Imiquimod (TLR7) […].
Setting [12] is: library stock concentration (final ~1000-fold dilution): 1 mM, cytotoxicity flag (confluency mask): not cytotoxic, agonist: MPLA (TLR4) […].

Take `CN(c1ncccc1CNc1nc(Nc2ccc3c(c2)CC(=O)N3)ncc1C(F)(F)F)S(C)(=O)=O.Cl` (library stock concentration (final ~1000-fold dilution): 10 mM): the “NF-kB SEAP reporter activity” value in the test on RAW-Dual [1] (agonist: LPS (TLR4) 0.1 ug/mL) was determined as 0.194; in the test on RAW-Dual [1] (setting [4]) it was 0.29; in the test with RAW-Dual [1] (setting [5]) it was 0.0618; in the test with RAW-Dual [1] (setting [6]) it was 0.135.
Take `CN(c1ncccc1CNc1nc(Nc2ccc3c(c2)CC(=O)N3)ncc1C(F)(F)F)S(C)(=O)=O.Cl`: the “NF-kB SEAP reporter activity” value amounted to 0.169 in the test on RAW-Dual [2] (setting [7]) and 0.247 in the test with RAW-Dual [2] (setting [8]).
For `CC1OC(OC2C(CO)OC(OC3C(CO)OC(O)C(O)C3O)C(O)C2O)C(O)C(O)C1NC1C=C(CO)C(O)C(O)C1O` (stereo not drawn) (library stock concentration (final ~1000-fold dilution): 10 mM), the “NF-kB SEAP reporter activity” value stood at 1.19 with RAW-Dual [3] (agonist: LPS (TLR4) 0.1 ug/mL), 1.03 with RAW-Dual [3] (setting [4]), 1.02 with RAW-Dual [3] (setting [5]) and 1.06 in the test with RAW-Dual [3] (setting [6]).
For the molecule `CC1OC(OC2C(CO)OC(OC3C(CO)OC(O)C(O)C3O)C(O)C2O)C(O)C(O)C1NC1C=C(CO)C(O)C(O)C1O` (stereo not drawn), the “NF-kB SEAP reporter activity” value in the test with RAW-Dual [2] (setting [9]) turned out to be 0.983; in the test on RAW-Dual [2] (setting [10]) it was 0.951.
`CCOC(=O)c1cnc2ccc(-c3cncc(NS(=O)(=O)c4ccccc4)c3)cn12`: the figures for the “NF-kB SEAP reporter activity” value with RAW-Dual [2] (setting [7]) and with RAW-Dual [2] (setting [8]) were 1.31 and 2.94, respectively.
As for `Nc1nc2cc(-c3ccc4ncc(C(=O)N5CCOCC5)n4c3)ccc2o1` (library stock concentration (final ~1000-fold dilution): 10 mM), the “NF-kB SEAP reporter activity” value with RAW-Dual [3] (agonist: LPS (TLR4) 0.1 ug/mL) amounted to 0.841; in the test with RAW-Dual [3] (setting [4]) it was 1.02; in the test with RAW-Dual [3] (setting [5]), 0.774; with RAW-Dual [3] (setting [6]) it was 0.811.
Turning to `Nc1nc2cc(-c3ccc4ncc(C(=O)N5CCOCC5)n4c3)ccc2o1`, the “NF-kB SEAP reporter activity” value in the test on RAW-Dual [2] (setting [9]) and with RAW-Dual [2] (setting [10]) was 1.09 each time.
As to `CCOC(=O)c1cnc2ccc(-c3cncc(NS(=O)(=O)c4ccccc4)c3)cn12` (library stock concentration (final ~1000-fold dilution): 10 mM), the “NF-kB SEAP reporter activity” value in the test on RAW-Dual [1] (agonist: LPS (TLR4) 0.1 ug/mL) came to 7.43; in the test on RAW-Dual [1] (setting [4]), 2.4; in the test with RAW-Dual [1] (setting [5]) it was 1.68; with RAW-Dual [1] (setting [6]), 3.96.
As for `Cn1c(-c2ccccc2C(F)(F)F)nnc1C12CCC(c3noc(C4CC(F)(F)C4)n3)(CC1)CC2`, the entries for the “NF-kB SEAP reporter activity” value with RAW-Dual [2] (setting [9]) and with RAW-Dual [2] (setting [10]) were 0.868 and 1.3, respectively.
As to `Cn1c(-c2ccccc2C(F)(F)F)nnc1C12CCC(c3noc(C4CC(F)(F)C4)n3)(CC1)CC2` (library stock concentration (final ~1000-fold dilution): 10 mM), the “NF-kB SEAP reporter activity” value in the test on RAW-Dual [3] (agonist: LPS (TLR4) 0.1 ug/mL) worked out at 1.22; in the test on RAW-Dual [3] (setting [4]), 0.41; in the test on RAW-Dual [3] (setting [5]) it was 0.827; in the test with RAW-Dual [3] (setting [6]) it was 1.16.
Consider `CCCCCCOC(=O)c1cc(=O)c(O)c2c(O)c(O)c(OC)cc2c1`, for which the results for the “NF-kB SEAP reporter activity” value in the test with RAW-Dual [2] (setting [11]) and in the test on RAW-Dual [2] (setting [12]) were 1.03 and 1.23, respectively.
Turning to `CCCCCCOC(=O)c1cc(=O)c(O)c2c(O)c(O)c(OC)cc2c1` (library stock concentration (final ~1000-fold dilution): 1 mM), the “NF-kB SEAP reporter activity” value turned out to be 1.14 in the test on RAW-Dual [3] (agonist: LPS (TLR4) 0.1 ug/mL), 0.931 in the test with RAW-Dual [3] (setting [4]), 0.872 in the test on RAW-Dual [3] (setting [5]) and 0.85 with RAW-Dual [3] (setting [6]).
In the same order, the values of `CCCN(CCC)C(=O)C1=Cc2ccc(-c3ccc(C(=O)N4CCCC4)cc3)cc2N=C(N)C1` (library stock concentration (final ~1000-fold dilution): 1 mM) are 2.58, 1.07, 1.16 and 1.26.
As for `CCOC(=O)C1=Cc2ccc(C(F)(F)C(F)(F)F)cc2N=C(N)C1`, the “NF-kB SEAP reporter activity” value in the test on RAW-Dual [2] (library stock concentration (final ~1000-fold dilution): .1 mM, cytotoxicity flag (confluency mask): not cytotoxic, agonist: Imiquimod (TLR7) […]) is 0.718; with RAW-Dual [2] (library stock concentration (final ~1000-fold dilution): .1 mM, cytotoxicity flag (confluency mask): not cytotoxic, agonist: MPLA (TLR4) […]), 1.18.
Turning to `CCCN(CCC)C(=O)C1=Cc2ccc(-c3ccc(C(=O)N4CCCC4)cc3)cc2N=C(N)C1`, the entries for the “NF-kB SEAP reporter activity” value in the test on RAW-Dual [2] (setting [11]) and with RAW-Dual [2] (setting [12]) were 1.22 and 1.82, respectively.
For the molecule `CCOC(=O)C1=Cc2ccc(C(F)(F)C(F)(F)F)cc2N=C(N)C1` (library stock concentration (final ~1000-fold dilution): .1 mM), the “NF-kB SEAP reporter activity” value came out at 1.34 in the test with RAW-Dual [3] (agonist: LPS (TLR4) 0.1 ug/mL), 1.25 with RAW-Dual [3] (setting [4]), 1.09 in the test on RAW-Dual [3] (setting [5]) and 1.17 in the test with RAW-Dual [3] (setting [6]).

The values are drawn from the supplement of paper PMC10037445.
